# Measurements published in PubChem BioAssay (NCI).
# Compounds without any hit were thinned out: in the full panel of roughly 83,000, 20% have a hit.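 Plates (96-well) were seeded with cells, treated with compound at one concentration, and incubated for 48 hours before percent growth was determined.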 Unmarked numbers belong to inactive results. The source made the active and inactive calls. Rule for the calls: active = growth percent below 10; inactive = the rest.
# Tested on: SF-295 CNS
# Assay: NCI-60 one-dose screen, 48 h (100 = growth as untreated, 0 = no growth, -100 = all killed)
# Conditions: 10 µM unless noted
row,SMILES,growth
1,O=C(CCl)c1ccc([N+](=O)[O-])o1,92.2%
2,CCCCCSC1C2C(=O)C(Br)=CC13CCNc1c(O)c4c5c(c13)=[N+]2CCC=5C=N4 (configuration not stated),20.9%
3,COc1ccc(C/C(C)=C(\c2ccc(OCCN3CCOCC3)cc2)c2ccc(OC(=O)Cc3ccccc3)cc2)cc1,-57.6% (active)
4,Cn1cc(-c2csc(-c3cn(CCCCN4CCCCC4)c4ccc(F)cc34)n2)c2cccnc21,99.7%
5,COc1ccc2c(c1)c(-c1nc(-c3cn(C)c4ncccc34)cs1)cn2CCCCN1CCCCC1,-50.1% (active)
6,C[n+]1c(/C=C/c2ccc(N(CCCl)CCCl)cc2)sc2ccccc21,55.7%
7,C=CC[Se]C(=O)c1ccccc1OC(C)=O,-29.4% (active)
8,CC(=O)OC1CCC2C3CCC4=C/C(=N/OC(=O)c5ccc(N(CCCl)CCCl)cc5)CCC4(C)C3CC(C)C12 (configuration not stated),81.5%
9,CCCCCCCC[n+]1ccc2ccccc2c1,67%
10,Cn1cccc1C1CC(=O)N(CCC[Se]C#N)C1=O (configuration not stated),-58.2% (active)
11,C[Se]C(=O)c1ccccc1OC(C)=O,48.6%
12,O=C1Nc2ccccc2C2c3cccn3-c3ccccc3CN12 (configuration not stated),59.8%
13,CCOC(=O)[C@@H](C)C[C@H](Cc1ccccc1)NC(=O)c1csc([C@@H](C[C@H](C(C)C)N(C)C(=O)[C@H](CCC(C)C)NC(=O)[C@H]2CCCCN2C)OC(C)=O)n1,12.2%
14,COC(=O)[C@H](C[C@H](Cc1ccccc1)NC(=O)c1csc([C@@H](C[C@H](C(C)C)N(C)C(=O)[C@@H](NC(=O)[C@H]2CCCCN2C)C(C)C)OC(C)=O)n1)NC(=O)OCc1ccccc1,8.4% [8.5 µM] (active)
15,CC1(C)N=C(N)N=C(N)N1c1ccc(OCCCNC(=O)Nc2ccc(S(=O)(=O)F)cc2)c(Cl)c1,21.7%
16,O=C(CN1CCN(C(=O)c2ccco2)CC1)Nc1ccc(Cl)cc1C(=O)c1ccccc1Cl,109%
17,Cc1cc(N(CCCl)CCCl)ccc1C=Nc1ccccc1-c1ccccc1,27.2%
18,Cn1cc(-c2csc(-c3cn(CCN4CCOCC4)c4ccccc34)n2)c2cccnc21,72.2%
19,CCOC(=O)[C@@H](C)C[C@H](Cc1ccccc1)NC(=O)c1csc([C@@H](C[C@H](C(C)C)N(C)C(=O)[C@H](CC)NC(=O)[C@H]2CCCCN2C)OC(C)=O)n1,1.53% (active)

row,SMILES,growth
1,ClC1=C(Cl)C(Cl)(C2(Cl)C(Cl)=C(Cl)C(Cl)=C2Cl)C(Cl)=C1Cl,89.6%
2,O=C([O][Hg][CH2]C1OCCOC1[CH2][Hg][O]C(=O)c1ccccc1)c1ccccc1 (configuration not stated),112%
3,COc1ccc([As]=[As]c2ccc(OC)c(NCS(=O)(=O)O)c2)cc1NCS(=O)(=O)O (configuration not stated),80%
4,[Cl][Hg][n]1c(-c2ccco2)nc2ccccc21,106%
5,CCC[CH2][Sn]([CH2]CCC)([CH2]CCC)[O]c1ccc(Cl)cc1Cl,-37% (active)
6,NC(CCl)CCl,93.9%
7,CN1CCC(c2c[nH]c3ccccc23)C1 (configuration not stated),105%
8,CCCCCCCCCCCCCCCCCC1OC[C@@H](COC(=O)O[C@@H](C(=O)O[C@H]2C[C@@]3(O)[C@@H](OC(=O)c4ccccc4)[C@@H]4[C@]5(OC(C)=O)CO[C@@H]5C[C@H](O)[C@@]4(C)C(=O)[C@H](OC(C)=O)C(=C2C)C3(C)C)[C@@H](NC(=O)c2ccccc2)c2ccccc2)O1 (some centres not stated),61%
9,CC1=C([Te]c2ccc(O)cc2)C(=O)c2ccccc2C1=O,-37.4% (active)
10,O=C1NC(=O)C(=Cc2cn(CCCCCCn3c4ccccc4c(=O)c4ccccc43)c3ccccc23)C(=O)N1,65.7%
11,CC(C)OC(=O)[C@H](C)NP(=O)(Oc1ccccc1)C1CCCN(O)C1=O (some centres not stated),95.6%
12,CCCCCCC(=O)NC1=C(N2CC2)C(=O)C(NC(=O)CCCCCC)=C(N2CC2)C1=O,29.7%
13,COc1ccc(/C=C\c2cc(OC)c(OC)c(OC)c2)cc1NS(=O)(=O)c1ccc(Cl)cc1,69.3%
14,CC[C@H](C)[C@H](NC(=O)[C@H]1CCCCN1C)C(=O)N(C)[C@H](CC(=O)c1nc(C(=O)N[C@@H](Cc2ccccc2)C[C@H](C)C(=O)O)cs1)C(C)C,87.4%
15,C[C@]12C[C@@H](CO)[C@H](O)C[C@@H]1CC[C@@H]1[C@@H]2CC[C@]2(C)[C@@H](O)CC[C@@H]12,113%
16,[Cl][Hg][c]1cc[c]([Hg][Cl])o1,93.4%
17,NC(=S)c1cn(C2OC(CO)C(O)C2O)c2ncnc(N)c12 (configuration not stated),-3.13% (active)
18,COC(=O)CC[C@H](Cc1ccccc1)NC(=O)c1csc([C@@H](C[C@H](C(C)C)N(C)C(=O)[C@@H](NC(=O)[C@H]2CCCCN2C)C(C)C)OC(C)=O)n1,32%
